# High-throughput results from PubChem BioAssay.
# Sampled rows, rich in hits. Any-hit rate of the full collection: about 7.1%.
# PINK1 modulator: modulators of PINK1 expression. PINK1 immunofluorescence, high-content cytometry, 24 h. Potency, µM (series often up to 76.6 µM), for inactives: at the highest dose activation (PINK1 increase), usual class: activators. 0.2% of 410,000 active. AID 624263; active means well fitted activation curve with a large enough effect; inconclusive means small, poorly fitted or top-dose-only effect; cell line not stated here; further: potency means the concentration at half of the fitted maximal effect; % of control where 0% means no effect; nearly all actives have a fitted effect of over 65% in size
#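 PINK1 protein, normally rapidly degraded, was detected by immunofluorescence after 24 hour compound treatment of a stable cell line. Titration data (5 concentrations) came from laser-scanning cytometry, with CCCP-treated wells as controls.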
# MCF10A rerep: inducers of DNA re-replication in MCF 10A breast cells; MCF 10A DNA re-replication, Hoechst nuclear intensity, 48 h; Potency, µM (series often up to 46.1 µM), without a hit: at the highest dose activity, positive = re-replication, hits mostly activators; 2.9% of 350,000 active; further: potency means the concentration at half of the fitted maximal effect; % of control where 0% means no effect; nearly all actives have a fitted effect of over 50% in size
# IL-1B inflam inh: inflammasome signaling inhibition, IL-1 beta readout. activity change, % at 57.5 µM. AID 743279. THP-1 LPS/ATP IL-1B secretion, AlphaLISA, 16 h; hits give low values. 4.7% of 360,000 active; in the data active means activity change below about -50%; inconclusive means mostly about -30% to -49%; further: on the % scale 0 is the no-effect control and ±100 the full control effect
#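 Secreted IL-1B measured by AlphaLISA bead assay after 16 h compound exposure of THP-1 cells; compounds (final up to 57.5 uM) added 1 h before LPS (250 ng/mL) and ATP (1.25 mM) stimulation; lower signal means less secretion.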
# ATXN2 expr inh: inhibitors of ATXN2 expression; AID 1745845; 0.72% of 360,000 active; HEK-293 ATXN2-luciferase reporter, luminescence, 24 h; Potency, µM (titrated, usually from 57 µM), for inactives: at the top dose activity change, negative = inhibition, usual class: inhibitors; further: potency means the concentration at half of the fitted maximal effect; on the % scale 0 is the no-effect control and ±100 the full control effect; nearly all actives have a fitted effect of over 55% in size
#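 ATXN2-luciferase reporter cells (luciferase flanked by upstream and downstream ATXN2 gene portions) were treated 24 h at 37 °C with compounds at up to 57 uM. SteadyGlo luminescence gave expression; GF-AFC fluorescence gave viability.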
# SW480 rereplic: DNA re-replication induction in SW480 cells. Potency, µM (top dose mostly 46.1 µM), for inactives: at the highest dose re-replication activation, usual class: activators. SW480 DNA re-replication, Hoechst DNA content imaging, 48 h. 1.8% of 340,000 active. AID 624297; further: potency means the concentration at half of the fitted maximal effect; % of control where 0% means no effect; nearly all actives have a fitted effect of over 55% in size
#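 Hoechst fluorescence of nuclei (405 nm excitation, 500-530 nm emission) measured by plate-scanning imager after 48 hr compound exposure at 37 C; re-replication scored as increased number of nuclei with elevated intensity.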
# ATXN viability: viability counter-screen for ATXN expression inhibitors; 0.49% of 400,000 active; Potency, µM (titrated, usually from 56.7 µM), usual class: cytotoxic; S2 cells (HEK-293 line with an ATXN2-luciferase reporter) viability, CellTiter-Fluor protease fluorescence, 24 h; further: potency means the concentration at half of the fitted maximal effect; nearly all actives have a fitted effect of over 40% in size
# * hit, by the source's call; i = inactive; u = inconclusive; x = not tested or not shown; [ ] = dose if it differs, or a comment. Unless noted, the call rests on the fitted dose curve; in most records, active means well fitted curve in the direction sought with a large enough effect; inconclusive means small, poorly fitted or top-dose-only effect, or another doubt; inactive means no such curve, though single readings can be large; an effect the other way counts as inactive or inconclusive.
SMILES,PINK1 modulator,MCF10A rerep,IL-1B inflam inh,ATXN2 expr inh,SW480 rereplic,ATXN viability
CCCNC(=O)c1ccc2nc(CCc3ccccc3)oc2c1,2%,x,x,8%,x,i
Cc1cccc(C(=O)NCc2nc(-c3cccc(NC(=O)C4CCCN(C)C4)c3)oc2C)n1 (centres undefined),-1%,x,x,x,x,i
N=c1n(Cc2ccc(Cl)cc2)c2ccccc2n1CC(O)COc1ccccc1 (centres undefined),-3%,u,-97*,u,u,x
COc1ccc(N(CC(=O)N2CCc3ccccc32)S(=O)(=O)c2c(C)n[nH]c2C)cc1,2%,-1%,-54*,2%,-9%,i
CC(=O)N1CCN(C2=Nc3cccc4cccc2c34)CC1,2%[38.3 µM],-1%,-66*,-4%,-1%,i
COCCN(CC(=O)Nc1cccc(C)c1C)C(=O)C1(c2ccc(Cl)cc2)CCC1,0%,79%,-53*,-16%,-12%,i
COc1ccc(NC(=O)Cn2c(=O)n(-c3ccc(OC)cc3)c(=O)c3sc4ccccc4c32)cc1,2%,x,x,7%,x,u
COc1ccc(OCCN2CCC(C(=O)NC(c3ccsc3)c3ccccc3C)CC2)cc1 (centres undefined),3%,x,-67*,0%,x,u
COc1cccc(Cn2c(=O)n(-c3cccc(Cl)c3C)c(=O)c3c4c(sc32)CN(C(C)=O)CC4)c1,0%,x,x,u,x,u
CCOc1ccc(NC(=O)c2oc3ccccc3c2NC(=O)c2ccc(OC)cc2OC)cc1,3%,x,x,8%,x,i
COc1ccc(C(=O)NCc2c(C)nn(Cc3ccccc3)c2C)cc1S(=O)(=O)N1CCOCC1,5%,15µM*,-10,x,u,i
COC(=O)/C(C#N)=C/c1ccc(-c2ccc(S(N)(=O)=O)cc2)o1,0%,-1%,-74*,1%,-3%,i
CCCC(C)NC(=O)C1CCN(S(=O)(=O)c2ccccc2)CC1 (centres undefined),3%[38.3 µM],-12%,-13,-2%,-5%,i
CC(C)COc1ccc(C(=O)N2CCCCC2CCN2CCCCC2)cc1 (centres undefined),-1%,x,x,x,x,x
CSc1ccc(CN2CCC(CO)(Cc3ccc(Cl)cc3)CC2)cc1,-1%,u,-94*,u,u,u
CC(C)C[C@H](N)c1nnc(SCc2ccc(Cl)cc2Cl)o1,3%,x,x,-19%,x,i
CC(C)C[C@H]1CN=C(Nc2ccccc2)N1CC1CCC(C(C)(C)C)CC1 (some centres undefined),-2%,u,-87*,u,-2%[9.22 µM],22µM*
Cc1cc(C)c(S(C)(=O)=O)c(NN)n1,3%,-1%,-62*,-2%,-19%,i
CCCCCCOC(=O)NC(=N)c1ccc(NCc2nc3cc(C(=O)N(CCC(=O)OCC)c4ccccn4)ccc3n2C)cc1,x,x,x,32µM*,x,32µM*
CCn1c(NCc2ccccc2NS(=O)(=O)c2ccc(C)cc2)nc2ccccc21,4%,u,-13,-26%,u,i
COc1cccc2sc(Nc3nc(-c4cc5ccccc5oc4=O)cs3)nc12,8%,1.3µM*,59,-6%,5.2µM*,i
Cc1ccc(CN2C[C@H](Sc3ccccn3)C[C@H]2C(=O)Nc2ccc3sc(C)nc3c2)c(C)c1,0%,x,x,x,x,i
CCOC(=O)c1c(C)nc2sc(C(=O)Nc3ccc(C(C)=O)cc3)c(N)c2c1-c1ccc(OC)cc1,2%,26%,u,-22%,2.3µM*,i
Clc1ccc2nc(-c3ccc4c(c3)OCO4)cn2c1,7%,u,25,u,23µM*,i
CC[C@]1(c2ccccc2)C(=O)N(C(=O)OC)N1C(=O)OC,1%,-5%,-81*,2%,-1%,i
SMILES,PINK1 modulator,MCF10A rerep,IL-1B inflam inh,ATXN2 expr inh,SW480 rereplic,ATXN viability
CN(CC1COCCO1)C(=O)c1cnn(-c2ncc3c(n2)-c2ccccc2CC3)c1C1CC1 (centres undefined),0%,x,x,x,x,i
CCOC(=O)c1c(C)c(C(=O)Nc2ccc(N(C)C)cc2)c(C)n1CC,11µM*,6.5µM*,-3,54%,10µM*,i
O=C(Nc1nnc(C2CC2)s1)C1Cc2ccccc2CN1C(=O)c1ccco1 (centres undefined),-1%,0%,47,7%,2%,u
COc1cc(-c2nc(Cn3nnc(C(=O)Nc4cccc(Cl)c4)c3C)c(C)o2)cc(OC)c1OC,1%,x,x,3%,x,i
O=C(/C=C/c1ccccc1[N+](=O)[O-])c1ccccc1Br,-2%,u,-104*,u,u,u
COc1ccc2[nH]c3c(NCCCOC(C)C)ncnc3c2c1,6%,-11%,-67*,-10%,u,u
CCOC(=O)c1ccc(N2CCOCC2)c(NC(=O)c2c(-c3ccccc3)noc2C)c1,3%,10µM*,45,-26%,21µM*,i
CC(C)C(=O)Nc1nnc2n1CCS2,-3%,x,x,5%,x,i
COc1ccc2cc3cc(C(=O)NCc4cccs4)oc3nc2c1,8%,u,-54*,-17%,10%,i
C=CCC[C@H](Cc1ccc(F)cc1)C(=O)OC[C@H](Cc1c[nH]c2ccccc12)NC(=O)[C@@H](CC=C)CC(=O)N(CCO)Cc1ccccc1,0%,u,u,0%,u,x
O=C(Nc1ccc(-c2cn3ccccc3n2)cc1)c1cccs1,-2%,u,-93*,u,u,i
CC(C)OCCCn1c(=O)c2ccccc2n2c(-c3ccc(F)cc3)nnc12,1%,x,x,-4%,x,i
CCOC(=O)CN1CCCC1=O,x,x,x,12%,x,i
COc1ccc(-c2cc(-c3nc4ccccn4c3NCc3ccccc3)ccc2OC)cc1,1%,5.8µM*,-56*,4µM*,16µM*,7.9µM*
Cc1ccccc1Nc1cc(C(=O)NC2CCC(C)CC2)c2ccccc2n1 (centres undefined),12%,x,x,43%,x,i
COc1ccc(NC(=O)Cn2c(=O)n(-c3ccccc3)c(=O)c3c4c(sc32)CCCC4)cc1,4%,x,x,4%,x,u
O=C(Nc1ccc([N+](=O)[O-])cc1)Nc1nc(-c2ccc(Cl)s2)cs1,-1%,2.9µM*,-99*,7.9µM*,-45%,14µM*
O=c1c(=O)n(-c2ccccc2)ccn1Cc1c(F)cccc1Cl,0%,x,x,x,x,x
CCN(C(=O)COC(=O)CCOc1ccc(C(C)(C)C)cc1)c1c(N)n(Cc2ccccc2)c(=O)[nH]c1=O,-1%,23µM*,-16,u,0%,u
